High-throughput results: PubChem BioAssay, National Center for Advancing Translational Sciences (NCATS)
HT1080 IDH1KD tx = toxicity to HT-1080 IDH1 knockdown cells (counter line); HT-1080 IDH1 knockdown viability, ATP luminescence, 48 h; Potency, µM (titrated, usually from 46.1 µM), actives largely listed as cytotoxic; hit rate 2% among 360,000; AID 686971
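Assay cells: HT-1080 with IDH1 knockdown, 750 per well, RPMI/5% FBS. Exposure: 48 h at 37 °C following 2 h pre-incubation. Read: CellTiter-Glo luminescence; fitted concentration-response, curve class assigned.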
IL-1B inflam inh = blocks inflammasome-driven IL-1 beta release; THP-1 LPS/ATP IL-1B secretion, AlphaLISA, 16 h; active compounds read low; activity change, % at 57.5 µM; hit rate 4.7% among 360,000; AID 743279; in the data active = activity change below about -50%; inconclusive = mostly about -30% to -49%
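Secreted IL-1B measured by AlphaLISA bead assay after 16 h compound exposure of THP-1 cells; compounds (final up to 57.5 uM) added 1 h before LPS (250 ng/mL) and ATP (1.25 mM) stimulation; lower signal means less secretion.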
TDP1 cell CPT = growth inhibition of DT40 Tdp1-/-;hTDP1 cells with camptothecin (screen for TDP1 inhibitors); chicken DT40 Tdp1-/-;hTDP1 cells + 20 nM CPT, ATP luminescence, 48 h; Potency, µM (highest dose often 46.2 µM), actives largely listed as inhibitors; hit rate 12% among 420,000; AID 686979; note: nearly all actives have a fitted effect of over 55% in size
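Cell growth measured by CellTiter-Glo luminescence after a minimum 48 h, 37 C compound exposure with 20 nM CPT in Tdp1-knockout DT40 cells stably expressing hTDP1, seeded 400/well; qHTS titration format.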
TDP1 cell noCPT = qHTS for Inhibitors of human tyrosyl-DNA phosphodiesterase 1 (TDP1): qHTS in cells in absence of CPT | DT40 Tdp1-/- hTDP1 cells, no CPT, ATP luminescence, 48 h | Potency, µM (doses to about 46.2 µM), hits mostly inhibitors | hit rate 15% among 420,000; note: nearly all actives have a fitted effect of over 55% in size
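Seeded 400 DT40-hTDP1 cells/well (vehicle DMSO, no 20 nM CPT); pinned compounds; ≥48 hr at 37 °C; CellTiter-Glo luminescence as viability measure.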
HT1080-NT tox = kills 2HG-producing HT-1080-NT fibrosarcoma cells; HT-1080-NT fibrosarcoma viability, CellTiter-Glo ATP luminescence, 48 h; Potency, µM (highest dose often 46.1 µM), usual class: cytotoxic; hit rate 1.6% among 360,000;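 note: NT is the 2HG producing partner of a matched IDH1 knockdown line; nearly all actives have a fitted effect of over 55% in size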
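Viability of the 2HG-overproducing fibrosarcoma line after 48 hours of compound exposure at 37 degrees C was determined by luminescence with CellTiter-Glo, and concentration-effect curves were then fitted and categorized.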
Numbers stand for hits; i = inactive; ? = inconclusive; nt = no result shown; [ ] = dose if it differs, or a comment. Most compounds without a hit are left out; they make up all but 19% or so of the library. Unless noted, calls come from the whole dose curve; as a rule, active = well fitted curve in the direction sought with a large enough effect; inconclusive = small, poorly fitted or top-dose-only effect, or another doubt; inactive = no such curve, though single readings can be large; an effect the other way counts as inactive or inconclusive.

SMILES | HT1080 IDH1KD tx | IL-1B inflam inh | TDP1 cell CPT | TDP1 cell noCPT | HT1080-NT tox
O=C(NCC1CCN(Cc2ccccc2Cl)CC1)c1cc2ccc3cccnc3c2[nH]1 | nt | nt | ? | 16µM | nt
COC(=O)Cn1cc(C(=O)c2ccco2)c2ccccc21 | i | i | i | i | i
CCOC(=O)[C@H]1[C@H]2COc3ccc(Cl)cc3[C@@H]2N2C(=O)CN(CC3CCCO3)C(=O)[C@@]12C (some centres undefined) | i | i | i | i | i
COc1ccc(NC(=O)CSc2ccccc2)c([N+](=O)[O-])c1 | i | i | i | 29.1µM | ?
O=C(Nc1cccc(C(=O)OCc2cc(=O)n3nc(C4CC4)sc3n2)c1)c1cccc(Cl)c1 | nt | nt | 12µM | 16µM | nt
CC(=O)Nc1ccc(Nc2nc(-c3ccccc3)nc3ccccc23)cc1 | i | ? | 18.4µM | 23.1µM | i
Cc1nn2c(=O)cc(COC(=O)c3ccc(S(=O)(=O)N4CCCCC4)cc3)nc2s1 | i | i | i | i | i
O=C(Cc1ccc(NC(=O)C2CCN(C(=O)c3ccccc3)CC2)cc1)Nc1cccc(C(=O)N2CCCCC2)c1 | i | i | i | i | i
Cc1ccc(CCNC(=O)CN(c2cc(C)cc(C)c2)S(=O)(=O)c2c(C)noc2C)cc1 | i | i | i | ? | i
C[C@H]1CN([C@@H](C)CO)S(=O)(=O)c2ccc(Br)cc2O[C@H]1CN(C)Cc1ccccc1F | i | ? | 16.4µM | 23.1µM | i
Cc1ccc(/C(O)=C2\C(=O)C(=O)N(CC(C)O)C2c2ccc(N(C)C)cc2)cc1 (centres undefined) | i | i | i | i | i
CCCC1NC(=O)c2cccnc2-n2c1nc1ccc(OC)cc1c2=O (centres undefined) | i | i | i | i | i
NCCCN(Cc1ccc(Cl)c(Cl)c1)c1ccc(Br)cn1 | 11.2µM | nt | 3.55µM | 5.01µM | ?
COc1ccc(-c2cc(C(=O)Oc3ccc(C)cc3)c3cc(C)ccc3n2)cc1 | nt | nt | i | i | nt
CC(C)N1CCC2(CC1)N=C(c1ccc3c(c1)OCO3)CC(c1cc(Cl)ccc1O)N2 (centres undefined) | ? | -117 | 5.8µM | 5.2µM | ?
COc1cc2cc(CN(Cc3cccs3)C(=S)Nc3ccccc3)c(=O)[nH]c2cc1OC | i | i | ? | 21µM | i
COc1cc(C(=O)NCC(c2ccccc2)N(C)C)ccc1OCc1c(C)noc1C (centres undefined) | ? | i | 16.4µM | ? | i
N#CCN=C(c1ccccc1)c1ccccc1 | i | i | i | i | i
Cc1cccc(NC(=O)Cn2nnc(C(=O)NCc3cccs3)c2N)c1 | nt | nt | i | i | nt
OC(CN1CCCC1)c1ccccc1 (centres undefined) | nt | nt | ? | i | nt
NC(=NCc1ccccc1)NN=Cc1ccnc2ccccc12 | ? | -110 | 21µM | ? | ?
Cc1ccc(C)c(NC(=O)CCN2CCN(c3ccccc3F)CC2)c1 | i | i | i | ? | i
COc1cc(C(=O)NCc2ccc(C)cc2)ccc1OCc1c(C)noc1C | i | i | i | ? | i
O=C(Nc1cccc(OC(F)(F)F)c1)C1Cc2c(-c3ccco3)ccnc2O1 (centres undefined) | ? | i | ? | 18µM | i
CCC(=C(c1ccc(OC)cc1)c1ccc(OC)cc1)c1cn(CC(O)CN(CCO)CCO)c2ccccc12 (centres undefined) | i | ? | ? | 21µM | ?
SMILES | HT1080 IDH1KD tx | IL-1B inflam inh | TDP1 cell CPT | TDP1 cell noCPT | HT1080-NT tox
Cc1ccc(-c2nnn(CC(=O)Nc3cccc4cccnc34)n2)o1 | i | i | ? | ? | i
O=C(NCCN1CCOCC1)c1cc(-c2ccc(Cl)s2)nc2ccccc12 | i | i | i | i | ?
O=C(Cc1ccccc1)NCC(=O)OCC(=O)c1cccs1 | i | i | i | i | i
CC(=O)OCC(=O)C1(O)CCC2C3CC(F)C4=CC(=O)CCC4(C)C3C(=O)CC21C (centres undefined) | ? | i | i | i | i
COC(=O)c1ccc(NCc2c(O)ccc(O)c2Br)cc1Cl | i | -119 | 2.6µM | 4.6µM | i
Cc1cc(C)cc(NC(=O)CSc2nncn3c2cc2occc23)c1 | nt | nt | i | ? | nt
COc1cc(NS(=O)(=O)c2ccc(C)cc2C)cc(OC)c1OC | i | i | 6.5µM | 6.5µM | i
Cc1cc(=O)n2nc(N3CCCC(C(=O)NCCc4ccccc4)C3)sc2n1 (centres undefined) | i | i | i | i | i
CCOc1ncccc1C(=O)N1CCN(c2cc(Cl)ccc2C)CC1 | 1.3µM | i | 0.82µM | 0.65µM | 1µM
COc1ccc(CCN2C(=O)CN(C3CCCCCC3)C(=O)C2c2ccc(Cl)cc2)cc1OC (centres undefined) | nt | nt | ? | 18µM | nt
S=c1[nH]nc(COc2ccccc2)n1/N=C/C=C/c1ccccc1 | i | i | i | i | i
OC(CN1CCN(C(c2ccccc2)c2ccccc2)CC1)c1ccc(Br)cc1 (centres undefined) | i | i | 18µM | ? | i
Cc1cc(C)n2nc(SCC(=O)Nc3c(C)n(C)n(-c4ccccc4)c3=O)nc2n1 | i | i | i | i | i
O=C(CSc1ncnc2c1cnn2-c1ccccc1)NC1CCCC1 | i | i | 18.4µM | 23.1µM | i
CCCCOC(=O)c1ccc(Nc2nc3ccc(C(=O)c4ccccc4)cc3n3cnnc23)cc1 | nt | nt | 21µM | 16µM | nt
Cn1nc(-c2ccccn2)nc2c(=O)n(C)c(=O)nc1-2 | 1.64µM | -93.6 | 0.651µM | 0.517µM | 1.84µM
Cc1ccc(-c2ccc(=O)n(CC(=O)N3CCN(c4cc(Cl)ccc4C)CC3)n2)cc1 | i | ? | i | ? | i
OCCCNc1nc(-c2ccc(Br)cc2)nnc1-c1ccc(Cl)cc1 | ? | -57 | 23µM | ? | i
CNC(=S)N/N=C/c1c2ccccc2c(Cl)c2ccccc12 | i | i | 5.8µM | 5.8µM | i
COC(=O)C1CCN(C2CN(Cc3ccc([N+](=O)[O-])cc3)S(=O)(=O)C2)CC1 (centres undefined) | i | i | ? | ? | i
N#Cc1cccc(NC(=O)Cn2c3[n+](c4ccc(C(F)(F)F)cc42)CCCCC3)c1 | i | i | i | i | i
CCCC1(CC)C(=O)NC(=O)N=C1N (centres undefined) | i | i | i | i | i
O=C(CSc1nnnn1-c1cccc2c1CCCC2)N1CCCC1 | i | i | 16.4µM | 23.1µM | i
O=C1C=C(c2cccs2)C[C@H](c2ccccc2)[C@H]1n1nnc([N+](=O)[O-])n1 | 2.9µM | -57 | 2.6µM | 2.9µM | ?
